This note sets out measurements from PubChem BioAssay (NCATS).

Values without a mark were called inactive. Inconclusive results are not listed. Active and inactive are the calls of the source. The call rests on the fitted dose curve; in most records, active means well fitted curve in the direction sought with a large enough effect; inconclusive means small, poorly fitted or top-dose-only effect, or another doubt; inactive means no such curve, though single readings can be large; an effect the other way counts as inactive or inconclusive.

Assay [1] in a line: qHTS to identify inhibitors of the type 1 interferon - major histocompatibility complex class I in skeletal muscle: primary screen against the NCATS Pharmaceutical Collection (AID 1347407). Further: potency means the concentration at half of the fitted maximal effect. On activity change, negative = inhibition: on the % scale 0 is the no-effect control and ±100 the full control effect. In short, it runs like this: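 Luminescence from HiBiT-tagged endogenous HLA-B*08:01 served as the read-out of IFN-beta-induced MHC class I in CRISPR-engineered C25cl48 myoblasts. Cells received 4 ng/ml IFN-beta plus compound (high final 46 uM, […]) for 24 h.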

A short description of assay [2]: qHTS to identify inhibitors of the type 1 interferon - major histocompatibility complex class I in skeletal muscle: primary screen against the NCATS Mechanism Interrogation Plate v5.0 (MIPE) Libary (AID 1347411). Further: nearly all actives have a fitted effect of over 65% in size. Further: potency means the concentration at half of the fitted maximal effect.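 On activity change, negative = inhibition: plate controls were vehicle for no effect and reference inhibitor for full effect.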 In short, it runs like this: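 Immortalized human myoblasts (C25cl48) with HiBit knocked into endogenous HLA-B*08:01 were stimulated with 4 ng/ml IFN-beta and given compounds in 11-point 1:3 titration from 46 uM. After 24 h at 37 C, lytic HiBiT luminescence was read.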

Assay [3] concerns the target Protein phosphatase 1D (Homo sapiens) (UniProt O15297). Description: RapidFire Mass Spectrometry qHTS Assay for Modulators of WT P53-Induced Phosphatase 1 (WIP1) (AID 1347424).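 Further: amount of dephosphorylated VEPPL-S-QETFS peptide product formed by WIP1; series mostly up to about 63 µM; plate controls were DMSO wells for no effect and GSK830371 inhibitor control at 10 µM for full effect.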 In short, it runs like this:
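10 nM WIP1 + cpd, 1 h RT; + 2 uM VEPPL-pS-QETFS, 5 min RT; stop 0.5% formic acid; labelled product standard 1 uM; RapidFire MS. Buffer 50 mM Tris pH 7.5, 30 mM MgCl2, 1 mM TCEP.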

The target is the same in assay [4]. In words: Rhodamine-PBP qHTS Assay for Modulators of WT P53-Induced Phosphatase 1 (WIP1) (AID 1347425). Further: % of control where 0% means no effect. In short, it runs like this:
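5 nM WIP1 + 10 uM Rh-PBP, 50 mM Tris pH 7.5, 30 mM MgCl2, 1 mM TCEP, 0.1 mM EGTA, BSA; cpds pinned, 1 hr RT; + 10 uM phosphopeptide; fluorescence 1-min reads x 11 min; delta = f1 - f0.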

Assay [5] can be described thus: Primary qHTS for inhibitors of La Crosse Virus (LACV) - induced cell death in SH-SY5Y cells (AID 1508616).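 Further: top concentration of the series differs between compounds; 0% = infected DMSO wells and 100% = uninfected DMSO wells; higher means more rescue of cells from virus-induced death.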 Summed up: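 SH-SY5Y cells (6000/well) plated 24 h, then given compounds by pin transfer and LACV at 0.01 MOI for 6 days at 37C. Viability measured by ATPLite luminescence, normalized to infected DMSO and uninfected DMSO.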
Assay [6] deals with Calcium and integrin-binding protein 1 (Homo sapiens) (UniProt Q99828). In words: Primary qHTS for Identification of Calcium Integrin Binding Protein 1 (CIB1) Competitor (AID 1508620).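 Further: GST tagged CIB1 binding a fluorescein labelled alphaIIb integrin peptide tracer; top concentration of the series differs between compounds; on the % scale 0 is the no-effect control and ±100 the full control effect.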 In short, it runs like this: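 CIB1-GST (1 uM final) and compound incubated 15 min at room temperature before adding FITC-alphaIIb peptide tracer (100 nM final). Competition for binding read by fluorescence polarization (ex 480, em 540) after another 15 min at room temperature.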

Assay [7] is described as follows: Counterscreen qHTS for small molecule stabilizers of the endoplasmic reticulum resident proteome: GLuc-NoTag assay (AID 1508627).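 Further: SH-SY5Y cells given compound then 100 nM thapsigargin to empty ER calcium; series mostly up to about 76 µM; 0% = thapsigargin alone and -100% = DMSO vehicle control.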 In short, it runs like this:
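Luminescence of Gaussia luciferase secreted into the medium (coelenterazine, 0.07x final, unlysed cells) was the read-out. Human SH-SY5Y neuroblastoma cells constitutively secreting untagged GLuc received compound for 19 h, then 100 nM thapsigargin for 4 h.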

The nature of assay [8]: Confirmatory qHTS for small molecule stabilizers of the endoplasmic reticulum resident proteome: Secreted ER Calcium Modulated Protein (SERCaMP) assay (AID 1508628). Further: series mostly up to about 76 µM; on the % scale 0 is the no-effect control and ±100 the full control effect; nearly all actives have a fitted effect of over 40% in size. Summed up:
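SH-SY5Y cells stably expressing GLuc-SERCaMP, treated 16 h with compound (primary 1.53, 7.67, 38.3 uM; confirmation 11 concentrations, up to 76.6 uM), then 100 nM thapsigargin for 4 h. Secreted Gaussia luciferase in medium read by coelenterazine luminescence.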

A short description of assay [9]: qHTS for inhibitors of adenylyl cyclases using a fission yeast platform: a pilot screen against the NCATS LOPAC library (AID 1347410).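 Further: plate controls were DMSO vehicle for no effect and DPI positive control for full effect.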 In short, it runs like this:
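Fission yeast qHTS: CHP2027 cells (AC9-GNAS-PDE4D2, fbp1-GFP), 5x10^6 cells/mL working density, EMM + His/Lys/Ura; LOPAC at up to 57 µM final; 18 h dark, 30C; GFP by laser cytometry. DPI positive control, DMSO vehicle.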

Assay [10] in a line: Validation qHTS assay for inhibitors of Activation Induced Cytidine Deaminase (AID): UDG Counterscreen signal (AID 1347427). Further: 0% is about no effect. In short, it runs like this:
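Counterscreen read of UDG activity (2 U/mL, 4/3x) in the FRET deamination format with AID (1 uM, 4/3x), DJC20/DJC23 substrates (250 nM, 4x), 4 h at room temperature. NaOH stop, fluorescence at 560 ex/665 em.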

Assay [11] concerns the target Calcium and integrin-binding protein 1 (Homo sapiens) (UniProt Q99828). In words: Validation qHTS for Identification of Calcium Integrin Binding protein 1 (CIB1) Competitor (AID 1508618). Further: on the % scale 0 is the no-effect control and ±100 the full control effect. In short, it runs like this:
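Displacement of FITC-alphaIIb peptide (100 nM) from CIB1-GST (1 uM) is monitored by polarization in quantitative HTS format; buffer carries 5 mM CaCl2 and 125 mM NaCl at pH 7.4, incubations are at room temperature.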

Sequence of Calcium and integrin-binding protein 1 (Homo sapiens) (Q99828 whole entry, looked up): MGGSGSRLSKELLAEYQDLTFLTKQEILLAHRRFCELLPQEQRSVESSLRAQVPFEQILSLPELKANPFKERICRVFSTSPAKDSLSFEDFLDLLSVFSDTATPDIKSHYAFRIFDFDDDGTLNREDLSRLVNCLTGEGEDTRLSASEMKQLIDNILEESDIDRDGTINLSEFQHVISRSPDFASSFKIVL
Sequence of Protein phosphatase 1D (Homo sapiens) (O15297 whole entry, looked up): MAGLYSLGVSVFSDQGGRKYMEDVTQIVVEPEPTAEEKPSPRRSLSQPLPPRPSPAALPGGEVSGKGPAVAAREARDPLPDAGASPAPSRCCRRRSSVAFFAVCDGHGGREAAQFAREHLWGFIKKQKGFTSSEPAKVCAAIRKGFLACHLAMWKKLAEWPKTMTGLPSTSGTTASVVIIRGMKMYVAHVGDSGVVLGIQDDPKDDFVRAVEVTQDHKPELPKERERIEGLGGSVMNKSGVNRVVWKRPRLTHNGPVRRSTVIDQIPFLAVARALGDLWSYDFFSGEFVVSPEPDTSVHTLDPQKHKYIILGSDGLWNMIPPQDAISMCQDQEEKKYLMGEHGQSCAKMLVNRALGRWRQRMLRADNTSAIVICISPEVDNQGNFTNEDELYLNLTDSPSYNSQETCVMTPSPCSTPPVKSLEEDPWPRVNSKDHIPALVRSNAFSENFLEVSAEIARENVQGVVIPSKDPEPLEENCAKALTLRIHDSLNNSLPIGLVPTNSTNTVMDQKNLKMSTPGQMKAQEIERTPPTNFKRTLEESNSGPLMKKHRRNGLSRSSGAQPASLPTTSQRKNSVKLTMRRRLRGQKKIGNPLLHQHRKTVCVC

With `CN(Cc1cc(Br)cc(Br)c1N)C1CCCCC1`, the Potency entry in [1], in [2] and in assay [5] was “inactive” throughout. Further, the outcome in assay [3], in assay [4] and in assay [6] was inactive.

For the molecule `O=c1cc(O)c(Cl)c[nH]1`, the Potency result in [1], in [2] and in [5] was “inactive” each time. Moreover, the outcome in assay [3], in [4] and in [6] was inactive.

Consider `COc1nc(N)nc2c1ncn2[C@@H]1O[C@H](CO)[C@@H](O)[C@@H]1O`, for which the Potency entry in assay [1] and in assay [5] was “inactive” in each case. Further, the outcome in [3], in assay [4] and in assay [6] was inactive.

In the case of `Nc1nc(N)nc(-c2cc(Cl)ccc2Cl)n1`, the Potency result in assay [1], in [2] and in assay [5] was “inactive” each time. Besides, the result in assay [3], in assay [4] and in assay [6] was inactive.

Turning to `CC(=O)[C@H]1CC[C@H]2[C@@H]3CC=C4C[C@@H](O)CC[C@]4(C)[C@H]3CC[C@]12C`, the Potency result in assay [1], in assay [2] and in assay [5] was “inactive” in each case. The call in assay [3], in [4] and in assay [6] was inactive.

`O=c1oc2c(O)c(O)cc3c(=O)oc4c(O)c(O)cc1c4c23`: the Potency entry in assay [1], in assay [2] and in assay [5] was “inactive” in each case. Further, the result in [3], in assay [4] and in [6] was inactive.

As to `S=P(N1CC1)(N1CC1)N1CC1`, the Potency result in assay [1], in [2], in assay [5] and in [8] was “inactive” throughout. Also, the molecule was classed as inactive in assay [3] and in assay [7].

For `CCOc1cc(N)c(Cl)cc1C(=O)NCC1CN(Cc2ccc(F)cc2)CCO1` (stereo not drawn), the Potency result in assay [1], in assay [2], in assay [5] and in [8] was “inactive” each time. Moreover, the result in assay [3], in assay [4], in [6] and in assay [7] was inactive.

Turning to `CNS(=O)(=O)Cc1ccc2[nH]cc(CCN(C)C)c2c1`, the Potency entry in assay [1] and in assay [5] was “inactive” each time. The molecule was classed as inactive in [3], in assay [4] and in [6].

For the molecule `O=NN(CCCl)C(=O)NC1CCCCC1`, the Potency result in assay [1], in [2] and in [5] was “inactive” each time. In addition, the result in assay [4] and in assay [6] was inactive.

On to `O=C(N[C@H](CO)[C@H](O)c1ccc([N+](=O)[O-])cc1)C(Cl)Cl`, for which the Potency result in assay [1] and in assay [5] was “inactive” throughout. In addition, the outcome in assay [3], in [4] and in [6] was inactive.

For the molecule `COc1ccc(C(=O)CC(=O)c2ccc(C(C)(C)C)cc2)cc1`, the Potency entry in assay [1], in [2] and in assay [5] was “inactive” in each case. In addition, the molecule was classed as inactive in assay [3], in assay [4] and in [6].

On to `COc1ccccc1OCC(O)COC(N)=O` (stereo not drawn), for which the Potency entry in assay [1] and in [5] was “inactive” throughout. For the same molecule, the molecule was classed as inactive in [3] and in assay [4].

Regarding `NC(N)=NC(N)=NCCc1ccccc1`, the Potency entry in assay [1], in assay [2] and in assay [5] was “inactive” each time. The molecule was classed as inactive in assay [3], in [4] and in [6].

On to `CCCCCCNC(=O)n1cc(F)c(=O)[nH]c1=O`, for which the Potency entry in assay [1], in assay [2] and in assay [5] was “inactive” in each case. For the same molecule, the outcome in assay [3], in assay [4] and in [6] was inactive.

For the molecule `Cc1cc(NS(=O)(=O)c2ccc(N)cc2)no1`, the Potency entry in [1] and in assay [5] was “inactive” in each case. Further, the molecule was called inactive in [3] and in assay [4].

With `Oc1c(Cl)cc(Cl)c2cccnc12`, in assay [1], the Potency entry is “inactive”. Besides, the Potency in [2] was 23.4 µM (active). Moreover, the molecule was called inactive in assay [3], in assay [4] and in assay [7].

On to `N[C@@H](C(=O)N[C@@H]1C(=O)N2C(C(=O)O)=C(Cl)CS[C@H]12)c1ccccc1`, for which the activity change, negative = inhibition in assay [1] is 3% [at 9.18 µM]; in assay [3], -1.8% [at 12.6 µM]; in assay [4] it was 10.7% [at 11.5 µM]. Besides, the activity change in [5] is -11.4% [at 0.858 µM].

On to `COc1cccc(N(C)C(=S)Oc2ccc3c(c2)CCCC3)n1`, for which the Potency result in assay [1] and in assay [5] was “inactive” throughout. The call in assay [3] and in [4] was inactive.

As for `Nc1[nH]c(=O)ncc1F`, the Potency result in [1], in [2] and in assay [5] was “inactive” each time. Further, the molecule was classed as inactive in assay [3], in assay [4] and in assay [6].

As to `CCOCC(O)COc1ccc(NC(=O)CC[S+](C)C)cc1` (stereo not drawn), the Potency result in [1], in [2] and in assay [5] was “inactive” each time. The result in [3], in assay [4] and in assay [6] was inactive.

For the molecule `Nc1ccc(S(=O)(=O)Nc2ccccn2)cc1`, the Potency result in [1] and in assay [5] was “inactive” each time. Further, the call in assay [3] and in assay [4] was inactive.

As for `CN(C)c1ccc(C(=C2C=CC(=[N+](C)C)C=C2)c2ccc(N(C)C)cc2)cc1`, the figures for the Potency in [1] and in [2] were 9.38 µM (active) and 3.7 µM (active), respectively. Further, the result in assay [3], in [4] and in [6] was inactive.

For `C[C@]12C=CC(=O)C=C1CC[C@@H]1[C@@H]2C(=O)C[C@@]2(C)[C@H]1CC[C@]2(O)C(=O)CO`, the Potency result in [1], in assay [2] and in assay [5] was “inactive” throughout. Also, the molecule was classed as inactive in assay [3], in [4] and in assay [6].

For the molecule `Cc1nnc(NS(=O)(=O)c2ccc(N)cc2)s1`, the Potency result in assay [1], in assay [2] and in assay [5] was “inactive” in each case. Also, the molecule was called inactive in assay [3], in assay [4] and in assay [6].

Regarding `CC1=CC(=O)c2ccccc2C1=O`, the Potency entry in [1] and in [5] was “inactive” throughout. For the same molecule, the molecule was called inactive in [3] and in [4].

For `COc1cc(NS(=O)(=O)c2ccc(N)cc2)nc(OC)n1`, the Potency entry in assay [1] and in assay [5] was “inactive” throughout. In addition, the molecule was classed as inactive in assay [3], in assay [4] and in assay [6].

As to `CCn1cc(C(=O)O)c(=O)c2cc(F)c(N3CCN(C)CC3)cc21`, the call in assay [3] and in assay [4] was inactive. The Potency result in [5] is “inactive”.

`COc1cc([C@@H]2c3cc4c(cc3[C@H](O)[C@H]3COC(=O)[C@H]23)OCO4)cc(OC)c1OC`: the Potency entry in assay [1] and in assay [5] was “inactive” each time. The molecule was classed as inactive in assay [3], in assay [4] and in assay [6].

As for `CCOC(=O)[C@H](CCc1ccccc1)N[C@H]1CCc2ccccc2N(CC(=O)O)C1=O`, the Potency result in [2] and in [5] was “inactive” throughout. For the same molecule, the call in assay [3] and in assay [4] was inactive.

Regarding `Cc1c(-c2ccc(O)cc2)n(Cc2ccc(OCCN3CCCCCC3)cc2)c2ccc(O)cc12`, the call in assay [3] and in [4] was inactive.

For the molecule `COc1cc2nc(N3CCCN(C)CC3)nc(NC3CCN(Cc4ccccc4)CC3)c2cc1OC`, the molecule was called inactive in assay [9], in [10], in [11] and in assay [6].

In the case of `COc1ccc2cc3[n+](cc2c1OC)CCc1cc2c(cc1-3)OCO2`, the Potency result in assay [1] and in [5] was “inactive” in each case. Also, the result in [3], in assay [4] and in [6] was inactive.

As to `COc1cnc(NS(=O)(=O)c2ccc(N)cc2)nc1`, the Potency result in [1] and in assay [5] was “inactive” in each case. Also, the molecule was classed as inactive in assay [3], in [4] and in assay [6].

`CCC(=O)O[C@]1(C(=O)SCF)[C@H](C)C[C@H]2[C@@H]3C[C@H](F)C4=CC(=O)C=C[C@]4(C)[C@@]3(F)[C@@H](O)C[C@@]21C`: the Potency result in assay [2] and in assay [5] was “inactive” in each case. The result in [3], in assay [4] and in assay [6] was inactive.
